Consider 40 compounds from PubChem BioAssay (Tox21).

Unmarked numbers belong to inactive results. Results filed as inconclusive are left out. Where a call stands in place of a potency, no number is given. Active and inactive are the calls of the source. The call rests on the fitted dose curve.

Chain of Acetylcholinesterase (Homo sapiens) (P22303 whole entry, looked up): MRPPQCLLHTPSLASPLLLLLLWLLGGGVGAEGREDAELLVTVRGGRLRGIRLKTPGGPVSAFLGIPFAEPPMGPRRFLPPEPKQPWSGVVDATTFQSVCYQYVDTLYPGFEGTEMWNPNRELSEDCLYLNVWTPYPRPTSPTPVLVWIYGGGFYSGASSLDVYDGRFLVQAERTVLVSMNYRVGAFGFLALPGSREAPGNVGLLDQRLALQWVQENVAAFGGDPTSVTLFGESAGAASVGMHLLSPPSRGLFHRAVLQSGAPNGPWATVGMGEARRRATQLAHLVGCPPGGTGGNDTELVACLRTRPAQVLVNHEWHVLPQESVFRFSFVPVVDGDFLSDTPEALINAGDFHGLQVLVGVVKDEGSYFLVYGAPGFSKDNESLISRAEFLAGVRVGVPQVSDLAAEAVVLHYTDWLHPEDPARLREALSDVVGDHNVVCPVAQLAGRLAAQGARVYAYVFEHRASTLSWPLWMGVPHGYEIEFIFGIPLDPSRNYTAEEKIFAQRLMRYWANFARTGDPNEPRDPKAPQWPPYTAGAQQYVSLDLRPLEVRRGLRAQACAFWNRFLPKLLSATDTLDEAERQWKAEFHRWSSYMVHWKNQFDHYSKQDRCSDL

One test has as its target Acetylcholinesterase (Homo sapiens) (UniProt P22303). Kind of test: Acetylcholinesterase (AChE) small molecule antagonists: colormetric cell-based qHTS assay (AID 1347395). Further: nearly all actives have a fitted effect of over 30% in size. Conditions: SH-SY5Y cells AChE activity, colorimetric (Ellman); series mostly up to 115 µM. The procedure, abridged: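 Neuroblastoma line SH-SY5Y supplied the enzyme; cells were preincubated with compound for 30 min at 37 C and 5% CO2. Acetylthiocholine with DTNB was then added for 90 min at 37 C, and thiocholine was measured by colour.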
On to `CC(C)=CCOc1ccc(/C=C/C(=O)c2ccc(OCC=C(C)C)cc2OCC(=O)O)cc1`, for which the Potency result was “inactive”.

`CC(C(=O)O)c1ccc(CC2CCCC2=O)cc1` (stereo not given): the Potency entry was “inactive”.

`CCCCOC(=O)C(C)CC` (stereo not given): the Potency result was “inactive”.

On to `COC(=O)c1cc(S(N)(=O)=O)ccc1OC`, for which the Potency result is “inactive”.

For the compound `CC(=O)c1ccc2c(c1)Cc1ccccc1-2`, the Potency result was “inactive”.

With `O=S(O)(O)=S`, the activity, negative = inhibition is -0.643% [at 10.5 µM].

On to `CC(NC(CCc1ccccc1)C(=O)O)C(=O)N1C(=O)N(C)CC1C(=O)O` (stereo not given), for which the Potency result is “inactive”.

Regarding `CCOC(=O)C(C)(C)C`, the Potency entry was “inactive”.

Consider `O=C1N(c2ccccc2)c2ccccc2C1(Cc1ccncc1)Cc1ccncc1`, for which the Potency entry is “inactive”.

For `C/C=C(\C)C(=O)OCC/C=C\CC`, the Potency result is “inactive”.

With `CNCCS(=O)(=O)O`, the Potency entry is “inactive”.

As for `Nc1nc(-c2ccccc2)c(Br)c(=O)[nH]1`, the Potency entry was “inactive”.

Regarding `CC(C)CCCC(C)CCO` (stereo not given), the Potency entry was “inactive”.

For the compound `CCOC(=O)c1ccccc1`, the Potency entry is “inactive”.

On to `CCOC(=N)CC(=O)OCC`, for which the Potency entry was “inactive”.

On to `CCC[C@@H]1C[C@@H](C(=O)N[C@@H]([C@H]2O[C@H](SC)[C@H](O)[C@@H](O)[C@H]2O)[C@@H](C)O)N(C)C1`, for which the Potency entry is “inactive”.

With `CN1CCN(C(=O)C2CCCCC2)CC1`, the Potency result is “inactive”.

On to `CCOC(=O)Nc1ccc2c(c1)N(C(=O)CCN1CCOCC1)c1ccccc1S2`, for which the Potency entry was “inactive”.

Take `CCOCCOC(=O)/C=C/c1ccc(OC)cc1`: the Potency entry was “inactive”.

Regarding `Nc1ccc(NC(=O)c2ccc(N)cc2)cc1`, the Potency entry is “inactive”.

Regarding `Nc1ccc(C(=O)OCC(O)CO)cc1` (stereo not given), the Potency entry is “inactive”.

As to `CC(C)(C)C1CCCCC1=O` (stereo not given), the Potency entry was “inactive”.

On to `CCCCCCNC(=O)n1cc(F)c(=O)[nH]c1=O`, for which the Potency entry is “inactive”.

Consider `C1=CCC(c2ccccc2)CC1` (stereo not given), for which the Potency result was “inactive”.

Take `Cn1c(=O)c2c(ncn2CC(O)CO)n(C)c1=O` (stereo not given): the Potency entry is “inactive”.

For `CCC1(C)NC(=O)NC1=O` (stereo not given), the Potency result was “inactive”.

For the compound `CCOC(=S)SSC(=S)OCC`, the Potency result is “inactive”.

With `C=COCCCC`, the Potency entry is “inactive”.

For `NNc1nc(-c2ccc(N)cc2)cs1`, the Potency result is “inactive”.

For `CC1=CC(=O)CC(C)(C)C1=O`, the Potency entry was “inactive”.

Regarding `O=S(=O)(O)c1ccccc1O`, the Potency result was “inactive”.

With `CC(N=C(NC#N)Nc1ccncc1)C(C)(C)C` (stereo not given), the Potency result was “inactive”.

Take `CCN(CC)CC(=O)OCC(=O)[C@@]1(O)CC[C@H]2[C@@H]3CCC4=CC(=O)CC[C@]4(C)[C@H]3[C@@H](O)C[C@@]21C`: the Potency result is “inactive”.

`COc1cc(NS(=O)(=O)c2ccc(N)cc2)nc(C)n1`: the Potency entry was “inactive”.

As for `CCOc1ccc2[nH]cc(C(=O)NCc3ccccc3)c(=O)c2n1`, the Potency entry is “inactive”.

For the compound `CC1(C)CC(N)CC(C)(C)N1`, the Potency result was “inactive”.

As to `O=C1c2ccccc2C(=O)c2cc(Cl)ccc21`, the activity, negative = inhibition is -0.634% [at 10.5 µM].

Turning to `COC(=O)CC#N`, the Potency entry was “inactive”.

With `CC(C)(O)c1ccccc1`, the Potency result was “inactive”.

`CCC(Cl)C(Cl)C(Cl)CC(Cl)C(Cl)C(C)Cl` (stereo not given): the Potency result is “inactive”.

For another test the target is unchanged. The test is described as follows: Acetylcholinesterase (AChE) small molecule antagonists: enzyme-based qHTS assay (AID 1347397). Further: nearly all actives have a fitted effect of over 55% in size. To be noted: Potency: AChE enzyme activity inhibition; outcome: AChE enzyme activity inhibition; series mostly up to 115 µM. The procedure, abridged:
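rhAChE 50 mU/mL (dispensed) + cpd or DMSO, 30 min RT; add DTNB/acetylthiocholine cocktail, 10 min RT; colorimetric thiocholine readout. qHTS, 1536-well format.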
`CC(C)=CCOc1ccc(/C=C/C(=O)c2ccc(OCC=C(C)C)cc2OCC(=O)O)cc1`: the Potency entry was “inactive”.

In the case of `CC(C(=O)O)c1ccc(CC2CCCC2=O)cc1` (stereo not given), the Potency entry was “inactive”.

For `CCCCOC(=O)C(C)CC` (stereo not given), the Potency result is “inactive”.

Take `COC(=O)c1cc(S(N)(=O)=O)ccc1OC`: the Potency result was “inactive”.

As for `CC(=O)c1ccc2c(c1)Cc1ccccc1-2`, the Potency entry was “inactive”.

On to `O=S(O)(O)=S`, for which the activity change, negative = inhibition was 0.136% [at 10.5 µM].

Regarding `CC(NC(CCc1ccccc1)C(=O)O)C(=O)N1C(=O)N(C)CC1C(=O)O` (stereo not given), the Potency result was “inactive”.

Turning to `CCOC(=O)C(C)(C)C`, the Potency entry is “inactive”.

`O=C1N(c2ccccc2)c2ccccc2C1(Cc1ccncc1)Cc1ccncc1`: the Potency entry is “inactive”.

As to `C/C=C(\C)C(=O)OCC/C=C\CC`, the Potency result is “inactive”.

With `CNCCS(=O)(=O)O`, the Potency result is “inactive”.

On to `Nc1nc(-c2ccccc2)c(Br)c(=O)[nH]1`, for which the Potency entry is “inactive”.

In the case of `CC(C)CCCC(C)CCO` (stereo not given), the Potency entry is “inactive”.

In the case of `CCOC(=O)c1ccccc1`, the Potency result was “inactive”.

Consider `CCOC(=N)CC(=O)OCC`, for which the Potency result was “inactive”.

In the case of `CCC[C@@H]1C[C@@H](C(=O)N[C@@H]([C@H]2O[C@H](SC)[C@H](O)[C@@H](O)[C@H]2O)[C@@H](C)O)N(C)C1`, the Potency result was “inactive”.

For the compound `CN1CCN(C(=O)C2CCCCC2)CC1`, the Potency entry is “inactive”.

As for `CCOC(=O)Nc1ccc2c(c1)N(C(=O)CCN1CCOCC1)c1ccccc1S2`, the Potency entry was “inactive”.

As for `CCOCCOC(=O)/C=C/c1ccc(OC)cc1`, the Potency entry is “inactive”.

As for `Nc1ccc(NC(=O)c2ccc(N)cc2)cc1`, the Potency entry is “inactive”.

Regarding `Nc1ccc(C(=O)OCC(O)CO)cc1` (stereo not given), the Potency result was “inactive”.

Take `CC(C)(C)C1CCCCC1=O` (stereo not given): the Potency result is “inactive”.

Take `CCCCCCNC(=O)n1cc(F)c(=O)[nH]c1=O`: the Potency result is “inactive”.

For `C1=CCC(c2ccccc2)CC1` (stereo not given), the Potency result was “inactive”.

As to `Cn1c(=O)c2c(ncn2CC(O)CO)n(C)c1=O` (stereo not given), the Potency entry is “inactive”.

With `CCC1(C)NC(=O)NC1=O` (stereo not given), the Potency entry was “inactive”.

Turning to `CCOC(=S)SSC(=S)OCC`, the Potency result is “inactive”.

As for `C=COCCCC`, the Potency result was “inactive”.

In the case of `NNc1nc(-c2ccc(N)cc2)cs1`, the Potency entry was “inactive”.

With `CC1=CC(=O)CC(C)(C)C1=O`, the Potency result is “inactive”.

Consider `O=S(=O)(O)c1ccccc1O`, for which the Potency result was “inactive”.

Take `CC(N=C(NC#N)Nc1ccncc1)C(C)(C)C` (stereo not given): the Potency entry was “inactive”.

Turning to `CCN(CC)CC(=O)OCC(=O)[C@@]1(O)CC[C@H]2[C@@H]3CCC4=CC(=O)CC[C@]4(C)[C@H]3[C@@H](O)C[C@@]21C`, the Potency result is “inactive”.

Take `COc1cc(NS(=O)(=O)c2ccc(N)cc2)nc(C)n1`: the Potency result is “inactive”.

For `CCOc1ccc2[nH]cc(C(=O)NCc3ccccc3)c(=O)c2n1`, the Potency entry was “inactive”.

Regarding `CC1(C)CC(N)CC(C)(C)N1`, the Potency result is “inactive”.

For the compound `O=C1c2ccccc2C(=O)c2cc(Cl)ccc21`, the activity change, negative = inhibition is -1.23% [at 10.5 µM].

`COC(=O)CC#N`: the Potency result is “inactive”.

On to `CC(C)(O)c1ccccc1`, for which the Potency result is “inactive”.

Consider `CCC(Cl)C(Cl)C(Cl)CC(Cl)C(Cl)C(C)Cl` (stereo not given), for which the Potency result is “inactive”.
